The list is not random: actives were taken first. Their share in the collection is about 2.1%.
Ba/F3 V617F tox: lowers viability of Ba/F3 cells expressing EpoR and JAK2V617F | 220,000 compounds, 1.1% hits | AID 1446 | inhibition, % at 5.6 µM | ATP luminescence;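 active = inhibition above the campaign mean plus 3 SD over all tested compounds, cut at about 24% in these data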;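 also: cytokine-independent growth of Ba/F3 cells driven by EpoR plus mutant JAK2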
BaF3 parental: counter-screen for JAK2V617F inhibitors: parental Ba/F3 viability inhibitors; inhibition, % at 5.6 µM; AID 1486; CellTiter-Glo ATP luminescence; 220,000 compounds, 1.1% hits;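 active = inhibition above a per-campaign cutoff, the mean inhibition of all tested compounds plus 3 SD, cut at about 27% in these data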
aSyn 5UTR inh: MLPCN primary screen, SNCA 5' untranslated region; inhibition, % (tested at 7.5 µM); 300,000 compounds, 0.82% hits; alpha-synuclein 5'UTR reporter, inhibitor activity; in the data active = inhibition above about 60%;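 also: H4 neuroglioblastoma cells stably carrying SNCA 5'UTR luciferase fusion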
KLF5 inh: kruppel-like factor 5 inhibition; DLD-1 KLF5 promoter-luciferase reporter, luminescence; inhibition, % at 5 µM; 290,000 compounds, 0.23% hits; AID 1700;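 active = inhibition above a per-plate limit of that plate's mean compound inhibition plus 3 SD, cut at about 60% in these data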;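 also: higher means less KLF5 promoter-driven luciferase light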
APP 5UTR inh: APP translation inhibition. AID 1285. inhibition, % at 2 µM. SH-SY5Y APP 5'UTR-luciferase reporter, luminescence. 190,000 compounds, 0.82% hits;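 active = inhibition above a set limit, derived from the sample mean plus 3 SD, cut at about 45% in these data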
IEC-6 tox-1: kills IEC-6 intestinal cells in KLF5 counter-screen. IEC-6 cytotoxicity, luminescence viability. inhibition, % at 5 µM. 290,000 compounds, 0.78% hits. AID 1825
BaF3 tox 2: counter-screen for JAK2V617F inhibitors: parental Ba/F3 viability inhibitors. shares compounds with Ba/F3 V617F tox. CellTiter-Glo luminescence; cells kept alive by added IL-3. inhibition, % at 5.6 µM. 580 compounds, 31% hits;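 active = cell growth inhibition above the hit limit set in the earlier mutant JAK2 cell screen, cut at about 27% in these data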
JAK2V617F conf: Ba/F3 EpoR-JAK2V617F viability loss, confirmation; shares compounds with Ba/F3 V617F tox; CellTiter-Glo luminescence; inhibition, % at 5.6 µM; 580 compounds, 66% hits; AID 1521;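 active = mean inhibition above the hit cutoff derived in the earlier primary screen, cut at about 25% in these data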;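 also: higher means lower luminescence from reduced cell ATP and viability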
KLF5 confirm: KLF5 inhibition, confirmation assay; shares compounds with KLF5 inh; 610 compounds, 79% hits; inhibition, % at 4 µM; DLD-1 KLF5 promoter firefly luciferase reporter, luminescence;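 active = inhibition above a set limit taken from the earlier primary screen, cut at about 63% in these data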
IEC-6 tox-2: rat IEC-6 cytotoxicity, KLF5 inhibitor counter-screen; shares compounds with KLF5 inh; IEC-6 rat intestinal cells, viability luminescence; inhibition, % at 4 µM; 610 compounds, 56% hits; AID 1905; in the data active = inhibition above about 23%;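 also: cells exposed to compounds for 48 hours before viability read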
IEC-6 tox confirm: confirmation of cytotoxic compounds in rat IEC-6 intestinal epithelial cells. shares compounds with IEC-6 tox-1. IEC-6 rat intestinal epithelial viability, luminescence. inhibition, % at 5 µM. 1,900 compounds, 63% hits
Hits are given with their value; – = inactive; · = not tested or not shown. Rule as the data show it, unless noted: active = inhibition above about 22%; inactive = the rest.

SMILES	Ba/F3 V617F tox	BaF3 parental	aSyn 5UTR inh	KLF5 inh	APP 5UTR inh	IEC-6 tox-1	others
O=C(Nc1ccccc1)N1CCC2(CC1)OCCO2	30.1	–	–	–	–	–	BaF3 tox 2=–;JAK2V617F conf=–
CC(=O)O[C@@H]1/C=C/[C@](C)(O)C[C@@H](C)C/C=C/[C@H]2[C@H](O)C(C)=C(C)[C@H]3[C@H](Cc4ccccc4)NC(=O)[C@@]123	·	·	116.7	·	·	·
Cc1c(OC(=O)N(C)C)ccc2c1O/C(=C\c1ccco1)C2=O	·	·	–	–	·	–
O=C(O)C1C2CCC(O2)C1C(=O)Nc1ccc(Cl)cc1 (stereo not drawn)	–	–	–	–	–	–
C1CC2NCCC3NCCC(N1)N32 (stereo not drawn)	–	–	–	–	·	–
CCN1CCN(S(=O)(=O)c2ccc(Cl)c(C(=O)Nc3ccc(C(=O)N(CC)CC)cc3)c2)CC1	·	·	–	–	·	–
C/C(=C\c1ccc(N(C)C)cc1)[N+](=O)[O-]	31.6	–	–	–	–	–	BaF3 tox 2=–;JAK2V617F conf=74.0
COC(=O)C(O)(c1ccc(N(C)C(=O)c2cccs2)cc1)C(F)(F)F (stereo not drawn)	–	–	–	–	–	–
C=C1C(=O)O[C@@H]2C[C@@H](C)[C@@H]3C=CC(=O)[C@@]3(C)[C@@H](OC(=O)CC(=O)O[C@H]3[C@@H]4C(=C)C(=O)O[C@@H]4C[C@@H](C)[C@@H]4C=CC(=O)[C@]43C)[C@H]12	·	·	116.1	·	·	·
O=C(Nc1ccc(OC(=O)N2CCCC2)cc1)N1CCOCC1	–	–	–	–	–	–
O=C(Nc1c(F)cc(F)cc1F)c1cccn(Cc2ccccc2)c1=O	–	–	–	–	–	–
COC(=O)C1CN(C#N)N(c2ccc(Cl)cc2)C12c1ccccc1-c1ccccc12 (stereo not drawn)	94.7	29.5	111.8	–	94.4	45.5
CN1CC(C(=O)c2cccc(C(F)(F)F)c2)C(c2ccc(Cl)cc2)C1 (stereo not drawn)	·	·	–	–	·	–
COC(=O)C1=C(c2ccc(S(C)(=O)=O)cc2)C[C@@H]2CC[C@H]1N2C(=O)NCc1ccc(C(F)(F)F)cc1	·	·	–	·	·	·
CN1/C(=C\C=Nc2ccccc2)C(C)(C)c2ccccc21	31.4	57.4	–	–	–	–
O=C(O)c1[nH]c(=O)[nH]c(=O)c1F	64.0	–	–	–	·	–	BaF3 tox 2=–;JAK2V617F conf=67.2
O=c1[nH]c(=S)[nH]c(O)c1C(c1ccccn1)c1c(O)[nH]c(=S)[nH]c1=O	–	–	–	–	–	–
O=C(Nc1ccc(OC(=O)N2CCCCC2)cc1)N1CCOCC1	–	–	88.9	68.2	52.0	–	KLF5 confirm=–;IEC-6 tox-2=–
Cc1nc2c(=O)n(C)c(=O)nc-2n(C)n1	98.7	100.7	114.8	105.3	–	102.1	KLF5 confirm=115.2;IEC-6 tox-2=95.6;IEC-6 tox confirm=96.0
COc1cc2c(c(OC)c1OC)-c1ccc(O)c(=O)cc1C(NC(C)=O)CC2 (stereo not drawn)	·	·	90.3	73.3	·	94.4	KLF5 confirm=89.4;IEC-6 tox-2=91.4;IEC-6 tox confirm=83.1
C[C@H]1CCC[C@@H](O)CCC/C=C/c2cc(O)cc(O)c2C(=O)O1	–	–	–	–	–	–
C[C@H]1CCC/C=C/C2C[C@H](O)CC2[C@H](O)/C=C/C(=O)O1 (stereo partly drawn)	37.9	–	100.0	101.2	91.4	99.2	BaF3 tox 2=107.5;JAK2V617F conf=78.2;KLF5 confirm=110.0;IEC-6 tox-2=101.9;IEC-6 tox confirm=101.5
CC1(C)C[C@H]2C=C(C=O)[C@]3(C=O)C[C@]3(C)[C@H]2C1	62.7	–	116.9	–	95.7	–	BaF3 tox 2=102.5;JAK2V617F conf=99.9
CN(C)c1ccc(/C=C/[N+](=O)[O-])cc1	–	–	–	–	–	–
c1ccc2[nH]c(CCNC3CCCCC3)nc2c1	49.3	–	–	–	–	–	BaF3 tox 2=–;JAK2V617F conf=–
SMILES	Ba/F3 V617F tox	BaF3 parental	aSyn 5UTR inh	KLF5 inh	APP 5UTR inh	IEC-6 tox-1	others
C[C@H]1C/C=C/[C@H]2[C@H](O)[C@H](C)[C@@](C)(O)[C@H]3[C@H](Cc4ccccc4)NC(=O)[C@]32[C@H](O)/C=C/[C@](C)(O)C1	·	·	–	·	·	·
O=C1NC(=O)C(CCc2ccncc2)(Cc2ccc([N+](=O)[O-])cc2)C(=O)N1	–	–	–	–	–	–
CCN(CC)c1ccc(/C=N/c2sc3c(c2C#N)C2CCN3CC2)c(O)c1	–	–	·	–	–	–
CCCCn1c(O)c(C=NC2CCCCC2N)c(=O)[nH]c1=O (stereo not drawn)	–	–	–	–	–	–
CC1CCC/C=C/C2CC(O)CC2C(O)/C=C/C(=O)O1 (stereo not drawn)	62.2	–	132.8	94.2	94.4	100.9	BaF3 tox 2=102.8;JAK2V617F conf=66.8;KLF5 confirm=110.0;IEC-6 tox-2=102.4;IEC-6 tox confirm=99.8
Cc1ccc(N2C(=O)NC(=O)/C(=C\C=C\c3ccco3)C2=O)cc1C	–	–	–	–	47.4	–
Cc1ccc2c(c1)C1CN(C)CCC1N2C(=O)CCCN1C(=O)c2cccc3cccc(c23)C1=O (stereo not drawn)	–	–	–	–	·	–
COC(=O)C1=C(c2cccc(OC)c2OC)C[C@@H]2CC[C@H]1N2C(=O)N1CCC(C)CC1	·	·	–	·	·	·
O=C1C(=O)c2ccccc2-c2ccccc21	99.7	102.5	118.9	106.0	58.1	102.9	KLF5 confirm=114.1;IEC-6 tox-2=100.9
O=C(NC1CN2CCC1CC2)c1cc(Cl)c([N+](=O)[O-])c2nc[nH]c12 (stereo not drawn)	–	–	–	–	–	–
Cc1ccc(N2C(=O)NC(=O)/C(=C\C=C\c3ccco3)C2=O)cc1	–	–	–	–	·	–
CC(C)C(=O)NC(Oc1ccccc1Cl)C(Cl)(Cl)Cl (stereo not drawn)	–	–	–	–	–	–
C[N+]1=C(/C=C/Nc2ccccc2)C(C)(C)c2ccccc21	59.2	61.3	–	–	–	–
CCCCCCn1c(O)c(C=NC2CCCCC2N)c(=O)[nH]c1=O (stereo not drawn)	–	93.3	–	–	–	–
CCCCCSc1cc(OC)c(CCN)cc1OC	–	–	–	–	55.1	–
COC(=O)C1=C(c2cc3ccccc3o2)C[C@@H]2CC[C@H]1N2C(=O)N1CCOCC1	·	·	–	·	·	·
CN1/C(=C\C=C\C2=[N+](C)c3ccc4ccccc4c3C2(C)C)C(C)(C)c2ccccc21	99.1	94.9	·	71.1	94.9	74.1	KLF5 confirm=115.5;IEC-6 tox-2=77.0;IEC-6 tox confirm=80.3

Screens (PubChem BioAssay)
